# “And” between values parts separate entries of the source, which are not always exact repeats. Equal entries are not always repeated. Records with an inconclusive call do not appear. Entries that show only a call come without a potency. Some structures have more than one record in an assay (separate samples or runs), and their calls can disagree. The source made the active and inactive calls. Unless noted, calls come from the whole dose curve; as a rule, active = well fitted curve in the direction sought with a large enough effect in the repeat runs; inconclusive = weak or mixed curves; inactive = no such curve, though single readings can be large; an effect the other way counts as inactive or inconclusive.
# How the values were obtained:
# [1] = qHTS assay to identify small molecule agonists of H2AX - cell viability counter screen (AID 1224847; calls by dose curve; note: top concentration of the series differs between compounds; nearly all actives have a fitted effect of over 30% in size); conditions: CHO-K1 viability, CellTiter-Glo luminescence, 3 h; series mostly up to 154 µM
# Method in brief: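 We seed wild-type CHO-K1 cells overnight, treat them for 3 hr at 37C with compounds in 15-concentration series, and quantify remaining viability by CellTiter-Glo luminescence.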
# [2] = qHTS RealTime-Glo MT Cell Viability Assay in HepG2 cells - 24 hour (AID 1224867); conditions: RealTime-Glo luminescence; series mostly up to 76.8 µM; note: nearly all actives have a fitted effect of over 50% in size
# Method in brief: (§1)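 Luminescence read-out: viable HepG2 cells reduce a prosubstrate to a NanoLuc substrate, giving a signal proportional to live cell number. Reads taken at 0, 8, 16, 24, 32 and 40 h of compound exposure at 37 C.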
# [3] = A CellTox Green Cytotoxicity Assay to monitor cytotoxicity in HEK293 cells - 0 hour (AID 1224869); conditions: CellTox Green fluorescence; series mostly up to 76.8 µM; note: nearly all actives have a fitted effect of over 50% in size
# Method in brief: (§2)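 Cytotoxicity was tracked continuously in HEK293 cells by a DNA-binding dye excluded from viable cells. Compounds were transferred in DMSO 5 h after seeding; fluorescence was recorded at intervals up to 40 h.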
# [4] = qHTS RealTime-Glo MT Cell Viability Assay in HepG2 cells - 40 hour (AID 1224870); conditions: RealTime-Glo luminescence; series mostly up to 76.8 µM; note: nearly all actives have a fitted effect of over 50% in size
# Method in brief: (§3)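 HepG2 cells mixed with RealTime-Glo MT reagents (NanoLuc plus cell-permeant prosubstrate) were seeded at 600 cells/well, incubated 5 h at 37 C/5% CO2, then pinned with compounds in DMSO; nonlytic luminescence tracked viability during 40 h treatment.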
# [5] = A CellTox Green Cytotoxicity Assay to monitor cytotoxicity in HEK293 cells - 40 hour (AID 1224871); conditions: CellTox Green fluorescence; series mostly up to 76.8 µM; note: nearly all actives have a fitted effect of over 45% in size
# Method in brief: as §2
# [6] = qHTS RealTime-Glo MT Cell Viability Assay in HEK293 cells - 16 hour (AID 1224872); conditions: RealTime-Glo luminescence; series mostly up to 76.8 µM; note: top concentration of the series differs between compounds; nearly all actives have a fitted effect of over 50% in size
# Method in brief: (§4)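 Nonlytic real-time viability readout: viable cells convert prosubstrate to NanoLuc substrate, giving luminescence proportional to live cell number. HEK293, 600 cells/well, compound added after 5 h, continuous culture at 37 C.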
# [7] = qHTS RealTime-Glo MT Cell Viability Assay in HepG2 cells - 8 hour (AID 1224873); conditions: RealTime-Glo luminescence; series mostly up to 76.8 µM; note: nearly all actives have a fitted effect of over 55% in size
# Method in brief: as §3
# [8] = qHTS RealTime-Glo MT Cell Viability Assay in HEK293 cells - 40 hour (AID 1224874); conditions: RealTime-Glo luminescence; max response: stronger effect = lower value; note: nearly all actives have a fitted effect of over 50% in size
# Method in brief: (§5)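 Nonlytic bioluminescent viability monitoring. HEK293 at 600 cells/well with reagent; 5 h settle; compound transfer by pintool; plates held at 37 C and read at set time points.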
# [9] = A CellTox Green Cytotoxicity Assay to monitor cytotoxicity in HepG2 cells - 16 hour (AID 1224876); conditions: CellTox Green fluorescence; series mostly up to 76.8 µM; note: nearly all actives have a fitted effect of over 45% in size
# Method in brief: (§6)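 Real-time, homogeneous cytotoxicity readout: dead-cell DNA staining by CellTox Green in HepG2 monolayers, fluorescence measured at timed intervals up to 40 h of continuous compound exposure.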
# [10] = qHTS RealTime-Glo MT Cell Viability Assay in HepG2 cells - 32 hour (AID 1224877); conditions: RealTime-Glo luminescence; series mostly up to 76.8 µM; note: nearly all actives have a fitted effect of over 55% in size
# Method in brief: as §1
# [11] = A CellTox Green Cytotoxicity Assay to monitor cytotoxicity in HepG2 cells - 24 hour (AID 1224878); conditions: CellTox Green fluorescence; series mostly up to 76.8 µM; note: nearly all actives have a fitted effect of over 45% in size
# Method in brief: as §6
# [12] = A CellTox Green Cytotoxicity Assay to monitor cytotoxicity in HepG2 cells - 40 hour (AID 1224879); conditions: CellTox Green fluorescence; series mostly up to 76.8 µM; note: nearly all actives have a fitted effect of over 40% in size; note: potency is the fitted concentration of half-maximal effect
# Method in brief: as §6
# [13] = qHTS RealTime-Glo MT Cell Viability Assay in HEK293 cells - 0 hour (AID 1224880); conditions: RealTime-Glo luminescence; series mostly up to 76.8 µM; note: top concentration of the series differs between compounds; nearly all actives have a fitted effect of over 45% in size
# Method in brief: as §5
# [14] = A CellTox Green Cytotoxicity Assay to monitor cytotoxicity in HEK293 cells - 32 hour (AID 1224881); conditions: CellTox Green fluorescence; series mostly up to 76.8 µM; note: nearly all actives have a fitted effect of over 40% in size
# Method in brief: as §2
# [15] = A CellTox Green Cytotoxicity Assay to monitor cytotoxicity in HepG2 cells - 0 hour (AID 1224882); conditions: CellTox Green fluorescence; series mostly up to 76.8 µM; note: nearly all actives have a fitted effect of over 35% in size
# Method in brief: as §6
# [16] = A CellTox Green Cytotoxicity Assay to monitor cytotoxicity in HepG2 cells - 32 hour (AID 1224883); conditions: CellTox Green fluorescence; series mostly up to 76.8 µM; note: nearly all actives have a fitted effect of over 50% in size
# Method in brief: as §6
# [17] = qHTS RealTime-Glo MT Cell Viability Assay in HEK293 cells - 32 hour (AID 1224868); conditions: RealTime-Glo luminescence; series mostly up to 76.8 µM
# Method in brief: as §4
# [18] = A CellTox Green Cytotoxicity Assay to monitor cytotoxicity in HEK293 cells - 24 hour (AID 1224875); conditions: CellTox Green fluorescence; series mostly up to 76.8 µM; note: nearly all actives have a fitted effect of over 45% in size
# Method in brief: as §2
Compound,Potency [1],outcome [2],outcome [3],outcome [4],Potency [5],Potency [6],outcome [7],max response [8],Potency [9],outcome [10],Potency [11],Potency [12],Potency [13],Potency [14],outcome [15],Potency [16],Potency [17],Potency [18]
CC(=O)CC(=O)Nc1ccccc1,inactive,inactive,inactive,inactive,inactive,inactive,inactive,-1.61% (inactive) and 1.86% (inactive),inactive,inactive,inactive,inactive,inactive,inactive,inactive,inactive,–,–
CCCCCCCCCCCCS,inactive,inactive,inactive,inactive,inactive,–,inactive,0.961% (inactive) and 6.67% (inactive),inactive,inactive,inactive,inactive,inactive,inactive,inactive,inactive,inactive,inactive
CC(C)c1ccc(S(=O)(=O)O)cc1,inactive,inactive,inactive,inactive,inactive,inactive,inactive,-1.12% (inactive) and 9.2% (inactive),inactive,inactive,inactive,inactive,inactive,inactive,inactive,inactive,inactive,–
O=S1(=O)CC=CC1,inactive,inactive,inactive,inactive,inactive,–,inactive,-4.83% (inactive) and 3.43% (inactive),inactive,inactive,inactive,inactive,inactive,inactive,inactive,inactive,inactive,–
CCN(CC)c1ccc(C(=O)c2ccccc2C(=O)O)c(O)c1,inactive,inactive,inactive,inactive,inactive,inactive,–,-1.39% (inactive) and 2.11% (inactive),inactive,inactive,inactive,inactive,inactive,inactive,inactive,inactive,inactive,inactive
CC1=CC(=O)NS(=O)(=O)O1,inactive,inactive,inactive,inactive,inactive,inactive,–,-28.6% (inactive) and 3.78% (inactive),inactive,inactive,inactive,inactive,inactive,inactive,inactive,inactive,inactive,–
O=C(O)c1cc(O)c(O)c(O)c1,inactive,inactive,inactive,inactive,inactive,inactive,inactive,-26.7% (inactive) and 2.18% (inactive),inactive,inactive,inactive,inactive,inactive,inactive,inactive,inactive,inactive,inactive
O=C(O)c1cc(=O)c2c(OCC(O)COc3cccc4oc(C(=O)O)cc(=O)c34)cccc2o1,inactive,inactive,inactive,inactive,inactive,inactive,–,0.302% (inactive) and 1.24% (inactive),inactive,inactive,inactive,inactive,inactive,inactive,inactive,inactive,–,inactive
Cc1ccc2oc(=O)ccc2c1,inactive,inactive,inactive,inactive,inactive,–,inactive,-2.42% (inactive) and -2.11% (inactive),inactive,inactive,inactive,inactive,inactive,inactive,inactive,inactive,inactive,inactive
O=C(O)c1ccc(C(=O)O)cc1,inactive,inactive,inactive,inactive,inactive,inactive,inactive,-0.318% (inactive) and 3.28% (inactive),inactive,inactive,inactive,inactive and 15.5 µM (active),inactive,inactive,inactive,inactive,–,inactive
FC(F)(F)c1ccc(Cl)c(Cl)c1,inactive,inactive,inactive,inactive,inactive,–,inactive,1.14% (inactive) and 2.54% (inactive),inactive,inactive,inactive,inactive,inactive,inactive,inactive,inactive,inactive,–
CCCCC(CC)CO (stereo unspecified),inactive,inactive,inactive,inactive,inactive,–,inactive,6.29% (inactive) and 2.53% (inactive),inactive,inactive,inactive,inactive,inactive,inactive,inactive,inactive,inactive,–
CCCCCCOCCO,inactive,inactive,inactive,inactive,inactive,inactive,inactive,-2.7% (inactive) and 0.672% (inactive),inactive,inactive,inactive,inactive,inactive,inactive,inactive,inactive,inactive,–

# From PubChem BioAssay (Tox21)
